# Data reported in PubChem BioAssay.
# Active and inactive are the calls of the source.
# How the values were obtained:
# [1] = test system: Plasmodium falciparum Sir2 (PF13_0152, Sir2A); assay: Plasmodium falciparum Sir2A binding compounds – biochemical, small-molecule microarray, 635 nm fluorescence, primary screen (AID 1098); details: fluorescence 635 nm, higher = more signal;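 note: score merges spot fluorescence intensity with its signal-to-noise ratio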
# [2] = probe aDKK1 binding to arrayed compounds – biochemical, biotinylated probe, 635/667 nm fluorescence, primary screen (AID 1099); details: small-molecule microarray, higher = more signal;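 note: score merges 667nm spot fluorescence with signal to noise across triplicate slides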
# [3] = probe aCHRDL2 binding to arrayed compounds – biochemical, biotinylated probe, 635/667 nm fluorescence, primary screen (AID 1100); details: small-molecule microarray, higher = more signal
# [4] = change in splice reporter luminescence, either direction, cell-based, HEK293, spliceosome inhibition project, primary screen (AID 1101); details: HEK293 splicing luciferase reporter, 24 h, higher = more signal, called active from +8 up or from −8 down;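 note: HEK293 cells carrying a splicing-competent luciferase reporter gene; test concentration not given here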
# [5] = molecular target: Fibroblast growth factor 10 (Homo sapiens) (UniProt O15520); assay: compounds binding fibroblast growth factor 10 – biochemical, small-molecule microarray, 635 nm fluorescence, primary screen (AID 1102); details: FGF10 binding, fluorescence 635 nm, higher = more signal
# [6] = test system: glycogen synthase kinase-3 (GSK3A per assay name; protocol says GSK3B); assay: compounds binding glycogen synthase kinase-3 – biochemical, small-molecule microarray, 635 nm fluorescence, GSK3A, primary screen (AID 1103); details: fluorescence 635 nm, higher = more signal; note: the record names both GSK3A and GSK3B
# [7] = molecular target: Epidermal growth factor receptor (Homo sapiens) (UniProt P00533); assay: compounds binding epidermal growth factor receptor – biochemical, small-molecule microarray, 635 nm fluorescence, primary screen (AID 1104); details: EGFR binding, higher = more signal;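 note: score merges 667 nm emission intensity with spot signal to noise over triplicate slides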
# [8] = molecular target: Follistatin-related protein 3 (Homo sapiens) (UniProt O95633); assay: compounds binding follistatin-related protein 3 – biochemical, small-molecule microarray, 635 nm fluorescence, primary screen (AID 1105); details: FSTL3 binding, higher = more signal;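 note: score merges emission near 667 nm and signal to noise per printed spot across three slides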
# [9] = molecular target: Dickkopf-related protein 1 (Homo sapiens) (UniProt O94907); assay: small molecules binding DKK1 protein – biochemical, small-molecule microarray, 635 nm fluorescence scan, primary screen (AID 1106); details: higher = more signal;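 note: score merges emission near 667 nm with signal to noise over three replicate slides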
# [10] = test system: Inhibin beta A chain (activin A); assay: small molecules binding activin A – biochemical, small-molecule microarray, 635 nm fluorescence scan, primary screen (AID 1107); details: INHBA, higher = more signal;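 note: mouse activin A protein probed at 4.33 µg/mL on printed slides; score merges bound-protein fluorescence near 667 nm with spot signal-to-noise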
# [11] = test system: Human papillomavirus type 1a protein E7 (residues 44-93); assay: small molecules binding HPV E7 44-93 – biochemical, small-molecule microarray, residues 44-93, 635 nm fluorescence, primary screen (AID 1108); details: fluorescence 635 nm, higher = more signal;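 note: E7 fragment applied at 1 µg/mL in TBST for 1 h at 4 C; score combines spot fluorescence with its signal to noise ratio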
# [12] = hepatitis C replication reporter changes, two-sided – Huh7 cells, luciferase reporter, HCV replication inhibitor project, primary screen (AID 1109); details: Huh7 HCV replicon luciferase reporter, 48 h; higher = more signal;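 note: huh7 hepatoma cells harbouring a luciferase neomycin HCV replicon reporter; luciferase luminescence as measure of HCV replicon replication; test concentration not given here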
# [13] = molecular target: Left-right determination factor 2 (Homo sapiens) (UniProt O00292); assay: small molecules binding LEFTY2 protein – biochemical, small-molecule microarray, 635 nm fluorescence scan, primary screen (AID 1110); details: higher = more signal
# [14] = molecular target: Calmodulin-1 (Homo sapiens) (UniProt P0DP23); assay: small molecules binding calmodulin-1 with EGTA – biochemical, small-molecule microarray, Cy5-labelled CALM1, profiling panel (AID 1111); details: Cy5-CALM1 binding fluorescence, higher = more signal;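 note: labelled calmodulin applied in Tris saline Tween buffer holding calcium plus EGTA and DTT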
# [15] = molecular target: Calmodulin-1 (Homo sapiens) (UniProt P0DP23); assay: small molecules binding Ca-loaded calmodulin-1 – biochemical, small-molecule microarray, Cy5-labelled CALM1, plus calcium, artefact control for SMM control-protein annotation, profiling panel (AID 1112); details: Cy5-CALM1 binding fluorescence, higher = more signal;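 note: score merges spot fluorescence with signal to noise from triplicate slides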
# [16] = probe aWnt5a binding to arrayed compounds – biochemical, biotinylated probe, 635/667 nm fluorescence, primary screen (AID 1113); details: small-molecule microarray, higher = more signal;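 note: score merges 667 nm fluorescence intensity with signal-to-noise per printed feature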
# [17] = probe aShh binding to arrayed compounds – biochemical, biotinylated probe, 635/667 nm fluorescence, primary screen (AID 1114); details: small-molecule microarray, higher = more signal;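 note: probe is biotin-labelled aShh protein from a stem cell growth factor screen; measures binding of labelled protein to compounds printed on the slide; score merges feature fluorescence at 667 nm with signal-to-noise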
# [18] = probe aNog binding to arrayed compounds – biochemical, biotinylated probe, 635/667 nm fluorescence, primary screen (AID 1115); details: small-molecule microarray, higher = more signal;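 note: probe is biotinylated aNog protein used at 0.15 µg/mL for 1 h at 4 C; z-score combines 667 nm fluorescence of each spot with its signal to noise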
# [19] = molecular target: Torsin-1A-interacting protein 1 (Homo sapiens) (UniProt Q5JTV8); assay: compound microarray binding of lysate hLAP1 – cell lysate, small-molecule microarray, COS7 lysate, 635/667 nm fluorescence, primary screen (AID 1116); details: 635 nm fluorescence, higher = more signal
# [20] = molecular target: Alpha-bungarotoxin (Bungarus multicinctus) (UniProt P60615); assay: compounds binding labelled alpha-BTX control protein – biochemical, small-molecule microarray, Alexa647 label, 635/667 nm fluorescence, artefact control for SMM control protein annotation, profiling panel (AID 1117); details: alpha-BTX-A647 binding fluorescence, higher = more signal
# Alpha-bungarotoxin (Bungarus multicinctus), sequence (P60615 whole entry, looked up): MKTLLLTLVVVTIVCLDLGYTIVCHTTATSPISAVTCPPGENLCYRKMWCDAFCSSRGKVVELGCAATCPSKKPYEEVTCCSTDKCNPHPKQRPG
# Dickkopf-related protein 1 (Homo sapiens), sequence (O94907 whole entry, looked up): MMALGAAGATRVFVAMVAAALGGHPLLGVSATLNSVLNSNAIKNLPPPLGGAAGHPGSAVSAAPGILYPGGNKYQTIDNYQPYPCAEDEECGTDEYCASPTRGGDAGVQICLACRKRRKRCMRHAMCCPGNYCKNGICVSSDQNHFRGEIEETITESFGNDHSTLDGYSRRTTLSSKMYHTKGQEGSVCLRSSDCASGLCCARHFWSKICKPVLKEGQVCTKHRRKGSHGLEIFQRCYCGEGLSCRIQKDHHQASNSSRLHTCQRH
# Fibroblast growth factor 10 (Homo sapiens), sequence (O15520 whole entry, looked up): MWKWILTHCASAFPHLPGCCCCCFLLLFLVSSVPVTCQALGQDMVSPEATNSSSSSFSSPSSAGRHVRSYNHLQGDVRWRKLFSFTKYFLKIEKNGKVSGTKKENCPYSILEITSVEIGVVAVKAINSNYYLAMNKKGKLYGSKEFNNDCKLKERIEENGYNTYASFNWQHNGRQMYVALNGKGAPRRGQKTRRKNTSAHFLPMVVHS
# Torsin-1A-interacting protein 1 (Homo sapiens), sequence (Q5JTV8 whole entry, looked up): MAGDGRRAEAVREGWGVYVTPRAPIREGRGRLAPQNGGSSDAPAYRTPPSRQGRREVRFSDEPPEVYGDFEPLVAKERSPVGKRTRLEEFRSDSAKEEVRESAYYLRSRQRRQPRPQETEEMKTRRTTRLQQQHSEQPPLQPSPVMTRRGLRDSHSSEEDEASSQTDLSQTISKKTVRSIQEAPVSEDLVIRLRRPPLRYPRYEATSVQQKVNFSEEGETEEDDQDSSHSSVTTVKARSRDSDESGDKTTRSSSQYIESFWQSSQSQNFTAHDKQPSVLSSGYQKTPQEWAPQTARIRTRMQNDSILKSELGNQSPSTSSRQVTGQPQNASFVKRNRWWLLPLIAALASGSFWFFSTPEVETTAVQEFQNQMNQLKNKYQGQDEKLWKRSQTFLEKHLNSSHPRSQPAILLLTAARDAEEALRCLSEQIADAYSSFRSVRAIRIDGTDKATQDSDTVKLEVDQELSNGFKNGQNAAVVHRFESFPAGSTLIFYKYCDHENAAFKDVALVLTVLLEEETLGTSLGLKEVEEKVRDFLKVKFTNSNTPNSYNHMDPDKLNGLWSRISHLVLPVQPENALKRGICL
# Follistatin-related protein 3 (Homo sapiens), sequence (O95633 whole entry, looked up): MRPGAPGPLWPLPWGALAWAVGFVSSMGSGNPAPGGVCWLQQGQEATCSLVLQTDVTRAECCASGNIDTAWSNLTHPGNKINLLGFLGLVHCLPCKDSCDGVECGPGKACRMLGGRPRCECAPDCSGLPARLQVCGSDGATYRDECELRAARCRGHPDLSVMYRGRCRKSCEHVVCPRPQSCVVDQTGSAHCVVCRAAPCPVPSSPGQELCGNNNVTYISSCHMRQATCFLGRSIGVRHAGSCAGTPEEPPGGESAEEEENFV
# Epidermal growth factor receptor (Homo sapiens), sequence (P00533 whole entry, looked up): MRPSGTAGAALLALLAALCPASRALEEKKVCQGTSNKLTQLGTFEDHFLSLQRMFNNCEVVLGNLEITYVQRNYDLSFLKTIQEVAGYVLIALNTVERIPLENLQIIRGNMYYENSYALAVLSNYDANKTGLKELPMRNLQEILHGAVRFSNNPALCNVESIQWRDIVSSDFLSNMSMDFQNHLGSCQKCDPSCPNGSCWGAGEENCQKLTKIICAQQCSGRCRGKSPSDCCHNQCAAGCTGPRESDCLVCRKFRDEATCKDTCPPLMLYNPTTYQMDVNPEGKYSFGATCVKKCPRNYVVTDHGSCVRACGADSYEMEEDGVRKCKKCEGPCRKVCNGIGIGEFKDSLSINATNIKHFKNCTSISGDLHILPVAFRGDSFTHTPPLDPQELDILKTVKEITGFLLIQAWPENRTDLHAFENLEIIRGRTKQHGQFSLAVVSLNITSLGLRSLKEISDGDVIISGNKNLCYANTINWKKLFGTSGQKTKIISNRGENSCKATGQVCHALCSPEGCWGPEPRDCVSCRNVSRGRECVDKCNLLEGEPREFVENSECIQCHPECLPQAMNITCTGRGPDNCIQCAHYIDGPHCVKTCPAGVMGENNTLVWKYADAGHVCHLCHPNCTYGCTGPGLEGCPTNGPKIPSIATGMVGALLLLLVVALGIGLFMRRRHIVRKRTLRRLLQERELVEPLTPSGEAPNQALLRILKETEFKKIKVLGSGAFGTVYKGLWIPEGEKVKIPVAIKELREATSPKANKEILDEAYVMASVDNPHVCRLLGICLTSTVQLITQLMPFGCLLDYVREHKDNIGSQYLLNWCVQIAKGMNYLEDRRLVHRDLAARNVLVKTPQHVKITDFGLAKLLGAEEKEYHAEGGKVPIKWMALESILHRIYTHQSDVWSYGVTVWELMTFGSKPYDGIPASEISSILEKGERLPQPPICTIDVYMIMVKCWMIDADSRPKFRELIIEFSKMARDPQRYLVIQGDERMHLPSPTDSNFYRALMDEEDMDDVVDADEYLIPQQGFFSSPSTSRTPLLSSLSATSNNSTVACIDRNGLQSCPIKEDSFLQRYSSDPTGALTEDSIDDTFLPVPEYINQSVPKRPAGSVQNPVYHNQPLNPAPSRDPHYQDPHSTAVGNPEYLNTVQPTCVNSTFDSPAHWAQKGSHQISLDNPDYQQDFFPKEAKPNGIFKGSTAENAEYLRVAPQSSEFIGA
# Left-right determination factor 2 (Homo sapiens), sequence (O00292 whole entry, looked up): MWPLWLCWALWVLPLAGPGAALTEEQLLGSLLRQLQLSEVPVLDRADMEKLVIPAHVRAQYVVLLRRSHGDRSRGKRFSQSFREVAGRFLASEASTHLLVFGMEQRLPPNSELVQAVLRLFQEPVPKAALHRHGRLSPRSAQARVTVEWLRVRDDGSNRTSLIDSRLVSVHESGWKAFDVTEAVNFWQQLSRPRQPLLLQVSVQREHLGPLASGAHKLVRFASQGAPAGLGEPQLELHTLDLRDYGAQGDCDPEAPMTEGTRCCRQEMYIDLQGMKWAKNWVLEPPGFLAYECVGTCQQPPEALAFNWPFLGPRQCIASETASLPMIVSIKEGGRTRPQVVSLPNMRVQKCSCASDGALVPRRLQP
SMILES,composite z-score [1],composite z-score [2],composite z-score [3],z-score [4],composite z-score [5],composite z-score [6],composite z-score [7],composite z-score [8],composite z-score [9],composite z-score [10],composite z-score [11],z-score [12],composite z-score [13],composite z-score [14],composite z-score [15],composite z-score [16],composite z-score [17],composite z-score [18],composite z-score [19],composite z-score [20]
COCC1=C([C@H](O)CCc2ccccc2)[C@H](CO)[C@@H]2C(=O)N(Cc3ccccc3)C(=O)[C@@H]2C1,-0.0333,-0.253,-0.25,0.212 (inactive),0.438,0.0321,0.313,0.265,0.391,0.554,-0.0325,-0.711,0.435,-0.519,-0.465,-0.0194,-0.214,-0.139,0.167,0.206
[N-]=[N+]=NCc1ccccc1[C@H]1OC(c2ccc(OCCCO)cc2)=N[C@@]1(Cc1ccccc1)C(=O)O,0.208,0.213,0.884,-1.01 (inactive),0.621,0.51,0.0378,0.47,-0.213,1.25,1.38,-2.64,0.115,1.46,0.484,0.0079,0.199,-0.204,0.875,0.96
CCCCC(=C=CC[C@H](O)c1ccccc1OCCO)C[C@H](O)c1cc(Cl)cc(Cl)c1O,1.26,0.0947,0.0444,0.23 (inactive),0.345,0.24,-0.619,0.179,-0.429,0.796,0.405,-1.18,-0.408,0.684,0.466,-0.0445,0.0278,0.22,0.582,0.876
C=CC[C@]1(C(=O)NCCN2CCOCC2)N=C(c2ccc(OCCCO)cc2)O[C@H]1c1ccccc1N=[N+]=[N-],0.529,1.22,1.31,-0.448 (inactive),1.08,0.287,0.327,1.05,0.283,1.6,1.01,-0.44,0.26,1.34,-0.0083,0.048,-0.155,1.39,1.36,1.3
O=c1cccc(-c2cccc3ccccc23)o1,1.06,0.849,1.23,0.873 (inactive),-0.52,-0.274,-1.18,-0.218,-0.951,1.46,-0.285,-0.497,-0.905,0.088,0.33,-0.0751,-0.138,1.25,0.78,0.541
C=CCOC(=O)[C@H]1[C@@H]2C(=O)O[C@@H](c3ccccc3)[C@@H](c3ccccc3)N2[C@@H](c2ccc(OCCOC(=O)[C@@H]3C[C@@H]4C(=O)NCC(=O)N4[C@@H]3c3ccc(O)cc3)cc2)[C@]12C(=O)Nc1ccc(I)cc12,1.49,-0.106,0.0065,-0.0179 (inactive),1.2,1.3,1.14,1.34,0.873,0.141,1.37,-1.59,1.04,1.56,0.341,-0.0519,0.131,-0.412,1.14,1.52
C=C(CCCC)C(=O)CC[C@@H](OC(=O)c1ccccc1-c1ccccc1C(=O)O)c1ccc(CO)o1,0.628,-0.0075,-0.301,0.716 (inactive),1.22,1.1,-0.183,0.818,1.03,1.01,0.776,-0.705,0.584,-0.213,-0.483,-0.0478,0.108,-0.266,1.23,-0.146
CC(C)CNC(=O)[C@@]1(C)c2ccccc2C(=O)N(C(C)C)[C@H]1c1ccc(CO)cc1,1.09,0.0084,0.567,-0.0251 (inactive),-1.42,-1.29,-0.741,-0.542,-0.854,1.26,-1.4,-1.13,-0.243,-0.489,-0.577,-0.191,-0.375,-0.524,-0.181,-0.018
Cc1ccc(S[C@]2(C(=O)NCCCN(C)C)CC(=O)N(Cc3ccccc3)[C@@H]2c2ccc(CO)cc2)cc1,-1.43,0.938,1.15,-0.522 (inactive),-1.01,-0.726,-1.03,-1.26,-0.909,0.591,-0.364,-1.7,-1.03,-0.676,-0.674,-0.184,-0.145,0.604,1.17,0.75
Cc1ccc(N2C(=O)c3ccccc3[C@@H](C(=O)NC(C)C)[C@@H]2c2ccc(CO)cc2)nc1,1.87,0.167,0.61,0.245 (inactive),0.121,-0.0399,-0.416,-0.64,-0.32,0.726,-0.191,-0.301,0.0413,-0.973,-0.754,0.0101,-0.291,-0.493,2.09,-0.719
COc1ccc([Si](C)(C)[C@@H]2[C@@H](CCO)O[C@]3(C(=O)N(Cc4ccc(N5C(=O)c6cccc7cccc5c67)cc4)c4ccccc43)[C@H]2C)cc1,1.03,0.0129,0.598,-1.11 (inactive),-0.66,-0.445,-1.13,-0.66,-0.674,-0.194,-1.27,-4.81,-0.983,0.424,1.09,-0.154,-0.16,0.094,-0.164,-0.0784
